SKOV3 invasion = inhibitors of ovarian cancer cell adhesion and invasion in omental model; SKOV3ip1-GFP adhesion/invasion on 3D omental model, fluorescence; Potency, µM (doses to about 45.8 µM), for the others: at the highest dose activity change, negative = inhibition, most hits filed as inhibitors; actives 0.1% (n = 46,000); AID 1963576;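 also: potency is read from the fitted curve at half-maximal effect; plate controls were DMSO wells for no effect and tomatine positive control wells for full effect; nearly all actives have a fitted effect of over 65% in size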
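Primary human omental fibroblast/mesothelial 3D culture pre-formed 48 h. SKOV3ip1-GFP cells added with compounds (0.36-46 umol/L), incubated 2 h RT/16 h 37 C, fixed; GFP cells quantified at 488/509 nm.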
HTT-AS promoter = activators of huntingtin-antisense promoter activity; HEK293 HTT-AS promoter firefly luciferase reporter, 24 h; response scale: percent change from vehicle, -100% = no light; Potency, µM (highest dose often 57.5 µM), without a hit: top-dose activity change, positive = activation, most hits filed as activators; actives 0.24% (n = 48,000); AID 1508624; also: potency is read from the fitted curve at half-maximal effect; nearly all actives have a fitted effect of over 55% in size
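Firefly luciferase signal from promoter-reporter HEK293 cells was scaled between vehicle (0%) and zero RLU (-100%). Compounds were tested at final concentrations of up to 57.5 uM over 24 h at 37 degrees C. PTC124 at 50 uM final served as control inhibitor.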
HTT promoter inh = inhibits huntingtin promoter activity; actives 0.93% (n = 48,000); HEK293 HTT promoter firefly luciferase reporter, 24 h; Potency, µM (doses to about 57.5 µM), for inactives: at the highest dose activity change, negative = inhibition, actives largely listed as inhibitors; also: potency is read from the fitted curve at half-maximal effect; nearly all actives have a fitted effect of over 50% in size
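Quantitative HTS used concentration series of up to 57.5 uM final on HEK293 luciferase reporter cells, 24 h at 37 degrees C. Readout was Dual-Glo firefly luminescence.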
mTORC1 inh = reduces mTORC1 signaling in Tsc2 and p53 null MEF cells. AID 493208. Potency, µM (series often up to 38.3 µM), for inactives: at the top dose activity change, negative = inhibition, actives largely listed as inhibitors. actives 0.78% (n = 44,000). Tsc2-/- p53-/- MEF, phospho-rpS6 immunofluorescence/PI, 24 h;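 also: potency is read from the fitted curve at half-maximal effect; plate controls were DMSO for no effect and rapamycin for full effect; nearly all actives have a fitted effect of over 50% in size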
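Readout is phospho-S6 Alexa 488 signal normalized to PI per well, reported as % active cells with thresholds set from rapamycin (7.5 nM) and DMSO controls. Cells: Tsc2-/-, p53-/- MEFs, 24 hrs compound at 37 C; PI cell number serves as viability.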
S16 viability = cytotoxicity in S16 Pmp22-F2sN Schwann cells. S16 Pmp22-F2sN Schwann cells viability, CellTiter-Glo, 24 h. actives 0.48% (n = 43,000). Potency, µM (highest dose often 57.5 µM), for the others: top-dose activity change, negative = cytotoxicity, hits mostly cytotoxic; also: potency is read from the fitted curve at half-maximal effect; % is scaled to controls: 0 for no effect and ±100 for the full control effect; nearly all actives have a fitted effect of over 65% in size
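Viability was measured by CellTiter-Glo luminescence (15 min, room temperature). This followed 24 h at 37 °C of compound exposure (23 nL pin transfer) in S16 Pmp22-F2sN Schwann cells, 500-1,000 per well.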
PMP22 txn = modulates PMP22 transcription in S16 Schwann cells | S16 Pmp22-F2sN Schwann cells, FLuc/NLuc coincidence luminescence, 24 h | Potency, µM (highest dose often 57.5 µM), for inactives: at the top dose activity change, negative = inhibition, actives largely listed as inhibitors | actives 2% (n = 43,000) | AID 1508649; active = clear falling dose curves in both reporters; inconclusive = both reporters move, but less clearly or upward; inactive = either reporter flat; the % is the NLuc reporter signal; also: potency is read from the fitted curve at half-maximal effect; % is scaled to controls: 0 for no effect and ±100 for the full control effect
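Luminescent read-out of sequential FLuc and NLuc signals from a reporter embedded in the Pmp22 3' UTR of S16 Schwann cells, taken after 24 h compound exposure at 37C; compounds reducing both signals score as inhibitors of expression.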
NLuc sat counter = NanoLuc enzyme inhibition artifact for PMP22 screen; shares compounds with PMP22 txn; Secreted NLuc enzyme (filtered S16 cell medium), Nano-Glo luminescence; Potency, µM (highest dose often 57.5 µM), for inactives: at the highest dose activity change, negative = inhibition, hits mostly inhibitors; actives 4% (n = 690); also: potency is read from the fitted curve at half-maximal effect; % is scaled to controls: 0 for no effect and ±100 for the full control effect
NLuc Km ctr = NanoLuc inhibition at Km substrate, PMP22 artifact check; shares compounds with PMP22 txn; secreted NLuc enzyme, coelenterazine luminescence, Km conditions; Potency, µM (titrated, usually from 57.5 µM), without a hit: top-dose activity change, negative = inhibition, most hits filed as inhibitors; actives 5% (n = 690); also: potency is read from the fitted curve at half-maximal effect; % is scaled to controls: 0 for no effect and ±100 for the full control effect
FLuc ctr PMP22 = counter-screen for PMP22 expression modulators: firefly luciferase inhibition; purified P. pyralis FLuc, luminescence, 10 min; shares compounds with PMP22 txn; 690 tested, under 10 active; Potency, µM (doses to about 57.5 µM), without a hit: at the top dose activity, negative = inhibition, most hits filed as inhibitors; also: % of control where 0% means no effect
Target sequence (P08659 whole entry, looked up): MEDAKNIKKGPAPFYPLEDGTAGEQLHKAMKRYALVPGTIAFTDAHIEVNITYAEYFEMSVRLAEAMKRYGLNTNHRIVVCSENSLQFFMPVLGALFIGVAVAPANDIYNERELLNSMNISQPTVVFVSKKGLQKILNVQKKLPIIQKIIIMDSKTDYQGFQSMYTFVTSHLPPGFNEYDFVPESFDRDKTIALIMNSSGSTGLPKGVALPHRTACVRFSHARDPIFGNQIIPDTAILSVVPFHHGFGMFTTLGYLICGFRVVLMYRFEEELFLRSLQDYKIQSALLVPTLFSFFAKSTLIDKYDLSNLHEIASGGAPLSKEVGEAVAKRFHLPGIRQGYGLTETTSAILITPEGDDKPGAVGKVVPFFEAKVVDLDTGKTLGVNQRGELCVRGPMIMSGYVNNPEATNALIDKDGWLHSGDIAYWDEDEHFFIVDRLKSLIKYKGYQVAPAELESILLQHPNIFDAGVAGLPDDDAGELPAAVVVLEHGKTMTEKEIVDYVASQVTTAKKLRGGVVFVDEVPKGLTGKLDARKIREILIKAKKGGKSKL
S16 F2sN tox cnf = confirmation of cytotoxicity in S16 Pmp22-F2sN Schwann cells (luciferase reporters placed in the Pmp22 gene). shares compounds with PMP22 txn. S16 Schwann cells viability, CellTiter-Glo ATP luminescence, 24 h. Potency, µM (titrated, usually from 57.5 µM), inactives show at the top dose activity change, negative = viability loss, usual class: cytotoxic. actives 7% (n = 690). AID 1508641; also: potency is read from the fitted curve at half-maximal effect; % is scaled to controls: 0 for no effect and ±100 for the full control effect
PMP22 txn cnf = PMP22 transcription modulation, confirmatory | shares compounds with PMP22 txn | S16 Schwann cells Pmp22-F2sN, dual luciferase, 24 h | Potency, µM (titrated, usually from 57.5 µM), without a hit: at the top dose activity change, negative = inhibition, usual class: inhibitors | actives 22% (n = 690) | AID 1508646; active = clear falling dose curves in both reporters; inconclusive = both reporters move, but less clearly or upward; inactive = either reporter flat; the % is the FLuc reporter signal; also: potency is read from the fitted curve at half-maximal effect
An asterisk follows results filed as active; i = inactive; ? = inconclusive; · = not tested or not shown. Shown are actives, neighbours in structure and some others; about 3.6% of the full set was active somewhere. Unless noted, calls follow the shape of the dose curve; as a rule, active = well fitted curve in the direction sought with a large enough effect; inconclusive = small, poorly fitted or top-dose-only effect, or another doubt; inactive = no such curve, though single readings can be large; an effect the other way counts as inactive or inconclusive.

SMILES	SKOV3 invasion	HTT-AS promoter	HTT promoter inh	mTORC1 inh	S16 viability	PMP22 txn	NLuc sat counter	NLuc Km ctr	FLuc ctr PMP22	S16 F2sN tox cnf	PMP22 txn cnf
Cc1ccc(CCNC(=O)c2ccc(Nc3nc4ccccc4n4nnnc34)cc2)cc1	2%	3%	-6%	1%	-10%	?	-13%	1%	-3%	24µM*	?
CSc1cccc(Nc2ncc3cc(-c4c(Cl)cccc4Cl)c(=O)n(C)c3n2)c1	-6%	0%	0%	·	·	·	·	·	·	·	·
C[C@@H](Cc1cc2c(c(C(N)=O)c1)N(CCCO)CC2)NCCOc1ccccc1OCC(F)(F)F	-2%	-17%	-11%	·	·	·	·	·	·	·	·
O=C(NCCc1ccccc1Cl)C1CCN(c2nc3ccccc3nc2C(F)(F)F)CC1	-30%	-11%	-10%	0%	?	9.5µM*	-1%	9%	4%	21%	-26%
CCOCCCn1c(=N)c(C(=O)NC(C)c2ccccc2)cc2c(=O)n3cccc(C)c3nc21 (centres undefined)	25%	-30%	-26%	?	?	15µM*	-13%	8%	-1%	-2%	?
O=C(CC1(O)C(=O)N(CCc2ccccc2)c2ccc(Br)cc21)c1ccc(F)cc1 (centres undefined)	-7%	-27%	?	?	?	?	·	·	·	·	·
Cc1c(Cl)cccc1N1C(N)=C(C#N)C(c2cc(CN3CCOCC3)cs2)C2=C1CCCC2=O (centres undefined)	i	-15%	-17%	-3%	-6%	7.2µM*	?	?	-8%	-10%	-31%
N#Cc1c(C(F)(F)F)cc(-c2cccs2)nc1SCC(=O)Nc1ccc(Cl)cc1	4%	-17%	-8%	?	-5%	19µM*	-4%	3%	-5%	9%	?
CC(C)(C)OC(=O)N[C@H]1CCCCCC=C[C@@H]2C[C@@]2(C(=O)NS(=O)(=O)C2CC2)NC(=O)[C@@H]2C[C@@H](OC(=O)N3Cc4cccc(F)c4C3)CN2C1=O	10%	-22%	-13%	·	·	·	·	·	·	·	·
O=S(=O)(c1ccccc1)c1nc(-c2ccc(F)cc2)oc1NCc1ccccc1	-9%	10%	-16%	-1%	19%	-14%	·	·	·	·	·
CCCc1ncc(C(=O)O)s1	·	2%	5%	·	·	·	·	·	·	·	·
